Screens deposited in PubChem BioAssay by National Center for Advancing Translational Sciences (NCATS).
Sm TGR block: blocks Schistosoma mansoni thioredoxin glutathione reductase | Potency, µM (series often up to 114 µM), inactives show at the highest dose activity change, negative = inhibition, actives largely listed as inhibitors | purified TGR, DTNB reduction, TNB absorbance 405 nm | 360,000 compounds, 3% hits; also: nearly all actives have a fitted effect of over 60% in size
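Kinetic colorimetric format: TGR-catalysed, NADPH-driven DTNB reduction monitored via TNB absorbance. Enzyme dispensed at 20 nM; compound exposure 15 min at room temperature before reaction start.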
AmpC no deterg: AmpC beta-lactamase inhibition without detergent | P00811 | AmpC nitrocefin hydrolysis, absorbance 480 nm, 0.0001% Triton | Potency, µM (titrated, usually from 57.1 µM), without a hit: at the highest dose activity change, negative = inhibition, usual class: inhibitors | 330,000 compounds, 0.52% hits | AID 485341;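 also: plate controls were no compound for no effect and no enzyme for full effect; nearly all actives have a fitted effect of over 20% in size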
Target sequence (P00811 whole entry, looked up): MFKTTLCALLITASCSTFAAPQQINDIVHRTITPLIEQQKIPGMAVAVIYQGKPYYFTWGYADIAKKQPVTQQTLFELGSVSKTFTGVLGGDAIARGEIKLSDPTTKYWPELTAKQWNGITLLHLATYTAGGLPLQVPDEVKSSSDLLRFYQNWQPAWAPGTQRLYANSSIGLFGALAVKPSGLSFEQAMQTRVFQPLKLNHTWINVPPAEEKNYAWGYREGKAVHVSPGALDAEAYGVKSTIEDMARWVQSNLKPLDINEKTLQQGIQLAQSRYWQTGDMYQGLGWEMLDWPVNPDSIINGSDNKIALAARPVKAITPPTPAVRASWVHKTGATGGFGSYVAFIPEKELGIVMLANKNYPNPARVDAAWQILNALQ
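20 mM phosphate pH 7.0 + 0.01% (detergent screen) or 0.0001% Triton X-100; 5.3 nM AmpC reagent; cpd preinc 15 min RT; nitrocefin (800 uM stock) to start; A480 q20 s × 4 min; Activity was normalised to no-enzyme and no-compound control wells.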
FBPA Giardia inh: blocks Giardia fructose-bisphosphate aldolase activity. A8B2U2. purified Giardia FBPA. Potency, µM (top dose mostly 59.6 µM), without a hit: top-dose activity, negative = inhibition, hits mostly inhibitors. 290,000 compounds, 0.71% hits. AID 2451; also: nearly all actives have a fitted effect of over 55% in size
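Giardia FBPA (40 nM reagent) was preincubated 10 min at RT with compound (up to 57.5 uM final), then substrate plus GAPDH/TPI/NAD/arsenate coupling system with diaphorase/resazurin was added; resorufin fluorescence (525/598 nm) was read after 20 min.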
AmpC detergent: inhibitors of E. coli AmpC beta-lactamase with detergent. 370,000 compounds, 0.041% hits. Potency, µM (titrated, usually from 114 µM), for the others: at the highest dose activity change, negative = inhibition, actives largely listed as inhibitors. P00811. AmpC hydrolysis of nitrocefin, absorbance 480 nm, 0.01% Triton;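 also: 0% = no-compound wells and -100% = no-enzyme wells; nearly all actives have a fitted effect of over 25% in size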
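AmpC (5.3 nM in the dispensed reagent) in 20 mM phosphate pH 7.0 with 0.01% (detergent screen) or 0.0001% Triton X-100 was preincubated with compounds for 15 min at room temperature. Nitrocefin was then added from an 800 uM solution, and hydrolysis was followed at 480 nm.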
* hit, by the source's call; ? = inconclusive; / = not tested or not shown; [ ] = dose if it differs, or a comment. Sampled rows, rich in hits. Any-hit rate of the full collection: about 3.6%. Calls follow the shape of the dose curve; as a rule, active = well fitted curve in the direction sought with a large enough effect; inconclusive = small, poorly fitted or top-dose-only effect, or another doubt; inactive = no such curve, though single readings can be large; an effect the other way counts as inactive or inconclusive. Unless noted, % is scaled to controls: 0 for no effect and ±100 for the full control effect; potency is read from the fitted curve at half-maximal effect.

SMILES	Sm TGR block	AmpC no deterg	FBPA Giardia inh	AmpC detergent
CC(C)COc1ccc(C(=O)N(Cc2ccc(N(C)C)cc2)Cc2ccco2)cc1	7%	/	/	18%
CCC(CC)C(=O)NCCc1cc2c(OC)ccc(OC)c2[nH]c1=O	5%	-20%	-6%	-1%
O=C(Nc1ccc(NC(=O)c2cccs2)cc1)c1ccc(Br)o1	0%	-44%	-11%	-2%
CCc1ccc(NC(=O)CC2C(=O)N(c3ccc(C)cc3)C(=O)N2C2CCCC2)cc1 (configuration not stated)	2%	/	/	-11%
C/C(=C\COc1c2ccoc2cc2oc(=O)ccc12)CCC(O)C(C)(C)O (configuration not stated)	/	/	-9%	/
O=C1OC(c2ccccc2)=NC12CC2c1ccc(Cl)cc1 (configuration not stated)	14µM*	-10%	2%	6%
O=C(CC1C(=O)CCCC1=O)c1ccccc1	40µM*	-5%	0%	-2%
O=C(C1Cc2ccccc2CN1S(=O)(=O)c1ccc(F)cc1)N1CCCCC1 (configuration not stated)	1%	-11%	1%	?
Oc1cccc(/C=N/NC(=S)Nc2cccnc2)c1O	-10%	32µM*	-12%	-4%
Cc1cc(C)cc(NC(=O)c2cc(C)n(Cc3cccs3)c2C)c1	40µM*	-46%	0%	-11%
OCC[C@H]1C[C@H](O)[C@@H](O)[C@@]2(OCc3ccccc32)O1	45µM*	-18%	/	-8%
CC(NC(=O)/C=C/c1ccco1)c1nc2ccccc2n1Cc1ccccc1F (configuration not stated)	35µM*	-26%	3%	-7%
CCc1nnc(NC(=O)CCC(=O)N2CCN(Cc3ccc(OC)c(F)c3)CC2)s1	-26%	57%	15%	-6%
C/C(=N/NC(=O)CNC(=O)/C=C/c1ccco1)c1ccc(Cl)cc1	8.9µM*	-2%	-2%	-1%
CC1=CC(=O)C(C(C)C)=C/C1=N/OC(=O)c1cccc([N+](=O)[O-])c1	45µM*	-11%	-20%	3%
Cn1c(=O)n(C)c2cc(N3CCOCC3)c(NC(=O)c3c(F)cccc3F)cc21	-6%	/	/	6%
CCC(OC(=O)c1cccs1)C(=O)NCc1ccco1 (configuration not stated)	56µM*	-5%	-6%	-2%
O=C(CSc1nnc(-c2ccco2)c(-c2ccco2)n1)Nc1ccccc1	1.8µM*	-41%	?	-14%
CCOC(=O)Cc1ccc(NC(=O)Nc2cccc(OCc3cc(=O)n4cc(C)ccc4n3)c2)cc1	5%	/	/	22%
N#C/C(=C\c1ccc(-c2ccccc2[N+](=O)[O-])o1)C(=O)N1CCOCC1	-6%	18%	-29%	-11%
CCOC(=O)c1[nH]c(=O)[nH]c1CSc1nc(C)cc(C)n1	35µM*	-21%	-5%	1%
CC(C)NC(=O)N1CC[C@@]2(CCCN(S(C)(=O)=O)C2)C1	/	/	8%	/
COCCC(=O)N1CCC(Oc2ccc(C(=O)NCc3cccc(C)n3)cc2)CC1	2%	24%	/	0%
O=C(NC1CCCCC1)c1cc2ccccc2cc1O	-4%	20µM*	?	0%
CCOc1ccc(C(=O)NC(=S)NC2CCCC2)cc1[N+](=O)[O-]	?	10µM*	-10%	?
C[C@H](NC(=O)c1nc[nH]c1C(=O)N[C@@H](CCCCN)C(=O)OC(C)(C)C)C(=O)OCc1ccccc1	/	127%	/	/
O=C(Oc1ccc2c(=O)c(Oc3ccc4ccccc4c3)coc2c1)c1cncc(Br)c1	-3%	-34%	-3%	5%
O=C(COC(=O)c1ccccc1)NCc1ccco1	-1%[11.4 µM]	-42%	0%	-14%
S=c1sc2c(Cl)ncnc2n1-c1ccccc1	3.2µM*	-17%	3%	4%
